The values that follow come from PubChem BioAssay (NCI).

Assay in all cases: NCI-60 one-dose screen, 48 h (100 = growth as untreated, 0 = no growth, -100 = all killed)
Details in all cases: 10 µM unless noted

Assay [1] concerns DU-145 prostate.
For assay [2], the system named is K-562 leukemia.
In assay [3] the test system is MALME-3M melanoma.
For assay [4], the system named is MDA-MB-231 breast.
Assay [5] deals with RXF 393 renal.
The subject of assay [6] is SF-268 CNS.
Assay [7] concerns SF-295 CNS.
The test system of assay [8] is SF-539 CNS.
In assay [9] the test system is UACC-257 melanoma.
Assay [10] has as its system M14 melanoma.

“And” between values parts separate entries of the source, which are not always exact repeats. Identical values can stand only once. Compounds without any hit were thinned out: in the full panel of roughly 83,000, 20% have a hit.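 Testing used 96-well plates and a 48-hour single-concentration exposure. Example: -40 means 40% of the starting cells died.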 The source made the active and inactive calls. Rule for the calls: active = growth percent below 10; inactive = the rest.

Consider `COc1cc(Nc2nc3ccccc3cc2C(=O)Nc2ccc(F)c(F)c2)cc(OC)c1OC`, for which the growth in [1] was 30% (inactive); in assay [2], 16.8% (inactive); in [3], 51.5% (inactive); in [4], 30.5% (inactive); in assay [5] it was 68.3% (inactive); in assay [6], 40.4% (inactive). The growth in assay [7] was 14.2% (inactive); in assay [8], 37.9% (inactive); in assay [9], 52.3% (inactive); in assay [10], 24.4% (inactive).

Turning to `Nc1nc(Nc2ccc(F)cc2)nn1C(=O)c1cc(Cl)ccc1Cl`, the growth in assay [1] was 78.8% (inactive); in assay [2], 97.4% (inactive); in assay [3], 108% (inactive); in [4], 88.2% (inactive); in [5], 21.8% (inactive); in assay [6] it was 74.9% (inactive). In addition, the growth was 94.3% (inactive) in [7], 72.8% (inactive) in assay [8], 106% (inactive) in assay [9] and 86.8% (inactive) in [10].

With `O=C(/C=C/c1ccc(Cl)s1)c1ccc(Cl)s1`, the growth in assay [1] is 97.8% (inactive) and 114% (inactive); in assay [2], 95% (inactive) and 92.6% (inactive); in assay [3], 114% (inactive); in [4], 108% (inactive) and 112% (inactive); in assay [5], 90.8% (inactive) and 89.7% (inactive); in assay [6], 100% (inactive) and 109% (inactive). The growth in [7] was 90.7% (inactive); in assay [8], 114% (inactive) and 98.3% (inactive); in assay [9], 101% (inactive) and 103% (inactive); in [10], 101% (inactive) and 115% (inactive).

As to `O=S(=O)(Nc1ccc(F)cc1)c1ccc(-c2cnc(C3CC3)o2)cc1`, the growth is 34% (inactive) in assay [1]; 11.9% (inactive) in assay [2]; 46% (inactive) in assay [3]; 49.7% (inactive) in assay [4]; 25.9% (inactive) in [5]; 45.5% (inactive) in [6]. For the same compound, the growth in [7] is 30.2% (inactive); in [8] it was 19.4% (inactive); in assay [9], 43.4% (inactive); in assay [10], 12.2% (inactive).

Turning to `COc1cc(CO)cc2cc3ccccc3nc12`, the growth in [1] is 106% (inactive); in [2], 90.7% (inactive); in assay [3], 112% (inactive); in [4], 101% (inactive); in [5], 115% (inactive); in assay [6], 100% (inactive). For the same compound, the growth in [7] was 102% (inactive); in assay [8], 102% (inactive); in [9], 105% (inactive); in [10] it was 105% (inactive).

As for `CCn1cc(C(=O)NN=C2CCCC2)c(=O)c2ccc(C)nc21`, the growth in assay [1] is 109% (inactive); in assay [2], 93.1% (inactive); in [3], 91.8% (inactive); in assay [4], 93.3% (inactive); in assay [5] it was 103% (inactive); in assay [6] it was 93.4% (inactive). The growth in [7] was 92.8% (inactive); in assay [8] it was 96.2% (inactive); in [9], 90.1% (inactive); in [10], 102% (inactive).

For `COc1cc(/C=C/C(=O)c2ccc(NC(=O)CSc3nnc(-c4cc(-c5ccccc5)nc5ccccc45)n3-c3ccccc3)cc2)cc(OC)c1OC`, the growth in [1] is 83.7% (inactive); in assay [2], 49.7% (inactive); in assay [3] it was 94.6% (inactive); in [4] it was 64.2% (inactive); in [5], 94.1% (inactive); in [6] it was 90.8% (inactive). Further, the growth in assay [7] is 96.6% (inactive); in [8], 88.3% (inactive); in [9], 109% (inactive); in assay [10], 94.5% (inactive).

In the case of `Cc1ccc(NC(=O)c2sc3nc(C)c(C(=O)c4ccccc4)cc3c2N)cc1`, the growth in assay [1] is 95.4% (inactive); in assay [2], 55.7% (inactive); in assay [3] it was 87.6% (inactive); in [4], 92% (inactive); in [5] it was 98.8% (inactive); in assay [6] it was 91.1% (inactive). The growth was 73.1% (inactive) in assay [7], 94.8% (inactive) in assay [8], 94.9% (inactive) in assay [9] and 82.7% (inactive) in [10].

Take `N#CC1C(=O)c2ccccc2C1c1ccccc1` (stereo not given): the growth in [1] was 109% (inactive) and 104% (inactive); in assay [2] it was 120% (inactive) and 101% (inactive); in assay [3] it was 96% (inactive) and 106% (inactive); in [4] it was 104% (inactive) and 120% (inactive); in [5], 94.7% (inactive) and 124% (inactive); in assay [6] it was 104% (inactive) and 101% (inactive). In addition, the growth is 96% (inactive) and 109% (inactive) in assay [7]; 110% (inactive) and 107% (inactive) in [8]; 113% (inactive) and 99.1% (inactive) in assay [9]; 104% (inactive) and 105% (inactive) in [10].

`COc1ccc(-c2ccccc2)cc1-c1c(Nc2cc(Cl)cc(Cl)c2O)c(=O)c1=O`: the growth in assay [1] is 20.5% (inactive); in assay [2] it was 13.5% (inactive); in [3] it was -19.4% (active); in assay [4] it was 15% (inactive); in assay [5], -13% (active); in [6], 18.3% (inactive). The growth in [7] was -6.58% (active); in [8], 12.7% (inactive); in assay [9], 2.86% (active); in [10] it was 24.6% (inactive).

As for `COc1ccccc1/C=C/C(=O)/C=C/c1ccccc1OC`, the growth in [1] was -11.9% (active) and -11.3% (active); in assay [2], 10.9% (inactive); in assay [3], -33.8% (active) and 2.49% (active); in assay [4] it was 17.5% (inactive) and 8.92% (active); in assay [5], -87.5% (active) and -89.7% (active); in assay [6], 8.73% (active) and 21.3% (inactive). Also, the growth was 10.4% (inactive) and -31% (active) in assay [7]; 3.38% (active) and -29.1% (active) in assay [8]; -29.2% (active) and 6.89% (active) in [9]; 8.11% (active) and -49.7% (active) in assay [10].

As to `Clc1ccc(Nc2nc(Nc3ccc(Cl)cc3)nc(Nc3ccc(-c4cc(-c5cccc(Cl)c5)on4)cc3)n2)cc1`, the growth in assay [1] is 110% (inactive); in assay [2], 85.9% (inactive); in [3], 128% (inactive); in assay [4], 81.3% (inactive); in assay [5] it was 39.3% (inactive); in assay [6], 87.7% (inactive). Also, the growth in [7] was 102% (inactive); in assay [8], 102% (inactive); in [9], 108% (inactive); in assay [10], 94.8% (inactive).
